Reference: the supplement of paper PMC10849652
The full data set covers some 8,800 targets. This sample favours those with a hit. About 0.5% of all pairs of compound and target were hits.

Columns and labels:
Experiment in all cases: log2 fold change, soluble protein after heating vs DMSO (PISA); higher = thermal stabilisation; K562 lysate, 10 uM; active = over 0.2 and 3.5 SD of the protein, either way, in both replicates (recomputed)
lapatinib = compound: CS(=O)(=O)CCNCc1ccc(-c2ccc3ncnc(Nc4ccc(OCc5cccc(F)c5)c(Cl)c4)c3c2)o1 [lapatinib]
In short: (§1)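 To prepare the extract, K562 pellets were dounce-homogenised in PBS pH 7.4 with 1 mM MgCl2, giving crude material at 1 mg/mL protein. This was treated with 10 μM compound for 30 min, then heated in aliquots for 3 min over 48°C-58°C before pooling and addition of NP-40 to 0.5% at 4°C. Centrifugation at 21,000xg for 90 min left soluble protein in the supernatant, which TMTpro 16plex LC-MS/MS quantified with equalised channel sums. Results are log-two fold changes in thermal stability compared with solvent controls, from duplicates.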

pictilisib = compound: CS(=O)(=O)N1CCN(Cc2cc3nc(-c4cccc5[nH]ncc45)nc(N4CCOCC4)c3s2)CC1 [pictilisib]
In short: as §1

crizotinib = compound: C[C@@H](Oc1cc(-c2cnn(C3CCNCC3)c2)cnc1N)c1c(Cl)ccc(F)c1Cl [crizotinib]
In short: as §1

[1] = compound: C[C@H](C1=CC=C(C=C1)C(=O)NC2=C3C=CNC3=NC=C2)N
In short: as §1

duvelisib = compound: C[C@H](Nc1ncnc2nc[nH]c12)c1cc2cccc(Cl)c2c(=O)n1-c1ccccc1 [duvelisib]
In short: as §1

gandotinib = compound: Cc1cc(Nc2cc(CN3CCOCC3)c3nc(C)c(Cc4ccc(Cl)cc4F)n3n2)n[nH]1 [gandotinib]
In short: as §1

tozasertib = compound: Cc1cc(Nc2cc(N3CCN(C)CC3)nc(Sc3ccc(NC(=O)C4CC4)cc3)n2)n[nH]1 [tozasertib]
In short: as §1

doramapimod = compound: Cc1ccc(-n2nc(C(C)(C)C)cc2NC(=O)Nc2ccc(OCCN3CCOCC3)c3ccccc23)cc1 [doramapimod]
In short: as §1

bafetinib = compound: Cc1ccc(NC(=O)c2ccc(CN3CC[C@H](N(C)C)C3)c(C(F)(F)F)c2)cc1Nc1nccc(-c2cncnc2)n1 [bafetinib]
In short: as §1

[2] = compound: Cc1cccc(CC(=O)N2CCc3c2ccc(-c2cn(C)c4ncnc(N)c24)c3F)n1
In short: as §1

nilotinib = compound: Cc1cn(-c2cc(NC(=O)c3ccc(C)c(Nc4nccc(-c5cccnc5)n4)c3)cc(C(F)(F)F)c2)cn1 [nilotinib]
In short: as §1

[3] = compound: Cc1nc(Nc2n[nH]c3c2CN(C(=O)N[C@H](CN(C)C)c2ccccc2)C3(C)C)c2sccc2n1
In short: as §1

dasatinib = compound: Cc1nc(Nc2ncc(C(=O)Nc3c(C)cccc3Cl)s2)cc(N2CCN(CCO)CC2)n1 [dasatinib]
In short: as §1

[4] = compound: Cc1ncc(-c2ccnc(Nc3ccc(S(C)(=O)=O)cc3)n2)n1C(C)C
In short: as §1

[5] = compound: Cn1cc(-c2ccc3c(c2)CCN3C(=O)Cc2cccc(C(F)(F)F)c2)c2c(N)ncnc21
In short: as §1

quisinostat = compound: Cn1cc(CNCC2CCN(c3ncc(C(=O)NO)cn3)CC2)c2ccccc21 [quisinostat]
In short: as §1

tipifarnib = compound: Cn1cncc1[C@@](N)(c1ccc(Cl)cc1)c1ccc2c(c1)c(-c1cccc(Cl)c1)cc(=O)n2C [tipifarnib]
In short: as §1

[6] = compound: NC(=O)Nc1cc(-c2cccc(F)c2)sc1C(=O)N[C@H]1CCCNC1
In short: as §1

[7] = compound: NC(=O)c1cnc(N[C@@H]2CCCC[C@@H]2N)nc1Nc1cccc(-n2nccn2)c1
In short: as §1

[8] = compound: NC1(c2ccc(-c3nc4ccn5c(=O)[nH]nc5c4cc3-c3ccccc3)cc2)CCC1
In short: as §1

Measured: log2 fold change

GRB10 (UniProt Q13322)
Chain of UniProt Q13322 (Q13322 whole entry, looked up): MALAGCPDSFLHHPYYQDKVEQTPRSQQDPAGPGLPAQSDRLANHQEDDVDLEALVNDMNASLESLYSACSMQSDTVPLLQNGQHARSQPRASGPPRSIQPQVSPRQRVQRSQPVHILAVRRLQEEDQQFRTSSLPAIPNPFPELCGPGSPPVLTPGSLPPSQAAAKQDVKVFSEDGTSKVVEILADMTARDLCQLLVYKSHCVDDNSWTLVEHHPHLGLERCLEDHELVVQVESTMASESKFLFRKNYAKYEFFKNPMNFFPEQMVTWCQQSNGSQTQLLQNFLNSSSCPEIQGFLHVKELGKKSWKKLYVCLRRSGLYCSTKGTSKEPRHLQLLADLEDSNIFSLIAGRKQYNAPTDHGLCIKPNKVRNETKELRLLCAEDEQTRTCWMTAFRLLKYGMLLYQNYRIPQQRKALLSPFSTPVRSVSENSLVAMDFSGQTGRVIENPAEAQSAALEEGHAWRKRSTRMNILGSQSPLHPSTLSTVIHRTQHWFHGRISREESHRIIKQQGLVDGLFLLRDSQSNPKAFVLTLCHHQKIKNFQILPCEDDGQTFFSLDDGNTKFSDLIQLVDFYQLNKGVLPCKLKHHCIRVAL
inactive: lapatinib -0.029 | pictilisib -0.034 | crizotinib -0.028 | [1] -0.125 | duvelisib 0.029 | gandotinib 0.016 | tozasertib -0.06 | doramapimod 0.021 | bafetinib -0.049 | [2] 0.099 | nilotinib 0.053 | [3] -0.028 | dasatinib -0.003 | [4] 0.026 | [5] 0.04 | quisinostat -0.065 | tipifarnib -0.058 | [6] 0.008 | [7] -0.056 | [8] 0.008

GMIP (UniProt Q9P107)
Chain of UniProt Q9P107 (Q9P107 whole entry, looked up): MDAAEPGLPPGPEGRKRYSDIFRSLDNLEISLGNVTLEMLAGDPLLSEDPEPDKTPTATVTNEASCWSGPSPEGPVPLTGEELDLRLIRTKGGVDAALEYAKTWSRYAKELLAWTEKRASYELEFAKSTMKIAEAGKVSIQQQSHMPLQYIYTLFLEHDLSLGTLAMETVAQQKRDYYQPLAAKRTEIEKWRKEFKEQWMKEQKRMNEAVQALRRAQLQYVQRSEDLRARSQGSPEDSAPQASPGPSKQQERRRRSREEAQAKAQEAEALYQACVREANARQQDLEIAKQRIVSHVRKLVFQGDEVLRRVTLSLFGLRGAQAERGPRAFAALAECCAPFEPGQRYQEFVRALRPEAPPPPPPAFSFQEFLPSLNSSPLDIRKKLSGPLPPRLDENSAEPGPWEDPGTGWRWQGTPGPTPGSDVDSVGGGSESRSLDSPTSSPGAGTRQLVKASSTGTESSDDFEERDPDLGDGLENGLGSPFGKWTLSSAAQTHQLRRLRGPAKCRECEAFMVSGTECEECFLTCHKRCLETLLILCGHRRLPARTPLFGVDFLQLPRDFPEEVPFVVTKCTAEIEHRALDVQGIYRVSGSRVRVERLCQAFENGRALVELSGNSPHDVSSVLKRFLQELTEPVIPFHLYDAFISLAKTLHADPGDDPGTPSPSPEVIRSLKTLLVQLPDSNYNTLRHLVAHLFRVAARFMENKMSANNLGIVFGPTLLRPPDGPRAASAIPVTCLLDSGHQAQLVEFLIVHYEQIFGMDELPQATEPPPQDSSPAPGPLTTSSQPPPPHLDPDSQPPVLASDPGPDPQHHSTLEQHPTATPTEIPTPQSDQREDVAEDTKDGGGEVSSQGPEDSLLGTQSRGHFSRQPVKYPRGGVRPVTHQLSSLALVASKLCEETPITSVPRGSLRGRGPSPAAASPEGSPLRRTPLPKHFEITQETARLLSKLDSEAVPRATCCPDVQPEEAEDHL
inactive: lapatinib -0.046 | pictilisib -0.015 | crizotinib -0.006 | [1] 0.029 | duvelisib -0.005 | gandotinib -0.024 | tozasertib -0.014 | doramapimod -0.049 | bafetinib -0.068 | [2] 0.041 | nilotinib -0.094 | [3] -0.041 | dasatinib -0.097 | [4] -0.058 | [5] 0.023 | quisinostat -0.012 | tipifarnib -0.017 | [6] 0.034 | [7] -0.025 | [8] -0.022

HADHB (UniProt P55084)
inactive: lapatinib 0.1 | pictilisib 0.067 | crizotinib 0.073 | [1] -0.041 | duvelisib 0.037 | gandotinib 0.138 | tozasertib 0.016 | doramapimod 0.218 | bafetinib 0.014 | [2] -0.093 | nilotinib 0.052 | [3] -0.028 | dasatinib -0.026 | [4] 0.022 | [5] 0.066 | quisinostat -0.064 | tipifarnib 0.028 | [6] -0.122 | [7] -0.076 | [8] 0.073

GSTP1 (UniProt P09211)
Chain of UniProt P09211 (P09211 whole entry, looked up): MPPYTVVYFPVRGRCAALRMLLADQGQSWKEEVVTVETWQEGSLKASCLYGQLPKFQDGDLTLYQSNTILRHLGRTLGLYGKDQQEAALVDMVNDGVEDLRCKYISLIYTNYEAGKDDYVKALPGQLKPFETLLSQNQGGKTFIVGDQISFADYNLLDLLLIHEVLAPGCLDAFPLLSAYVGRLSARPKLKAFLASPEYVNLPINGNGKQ
inactive: lapatinib -0.015 | pictilisib 0.021 | crizotinib -0.018 | [1] -0.025 | duvelisib 0.001 | gandotinib -0.035 | tozasertib -0.007 | doramapimod -0.006 | bafetinib 0.01 | [2] 0.003 | nilotinib 0.006 | [3] -0.001 | dasatinib -0.035 | [4] -0.003 | [5] -0.01 | quisinostat -0.016 | tipifarnib 0.029 | [6] -0.029 | [7] -0.004 | [8] 0.01

GNE isoform 2 (UniProt Q9Y223)
Chain of UniProt Q9Y223 (Q9Y223 whole entry, looked up): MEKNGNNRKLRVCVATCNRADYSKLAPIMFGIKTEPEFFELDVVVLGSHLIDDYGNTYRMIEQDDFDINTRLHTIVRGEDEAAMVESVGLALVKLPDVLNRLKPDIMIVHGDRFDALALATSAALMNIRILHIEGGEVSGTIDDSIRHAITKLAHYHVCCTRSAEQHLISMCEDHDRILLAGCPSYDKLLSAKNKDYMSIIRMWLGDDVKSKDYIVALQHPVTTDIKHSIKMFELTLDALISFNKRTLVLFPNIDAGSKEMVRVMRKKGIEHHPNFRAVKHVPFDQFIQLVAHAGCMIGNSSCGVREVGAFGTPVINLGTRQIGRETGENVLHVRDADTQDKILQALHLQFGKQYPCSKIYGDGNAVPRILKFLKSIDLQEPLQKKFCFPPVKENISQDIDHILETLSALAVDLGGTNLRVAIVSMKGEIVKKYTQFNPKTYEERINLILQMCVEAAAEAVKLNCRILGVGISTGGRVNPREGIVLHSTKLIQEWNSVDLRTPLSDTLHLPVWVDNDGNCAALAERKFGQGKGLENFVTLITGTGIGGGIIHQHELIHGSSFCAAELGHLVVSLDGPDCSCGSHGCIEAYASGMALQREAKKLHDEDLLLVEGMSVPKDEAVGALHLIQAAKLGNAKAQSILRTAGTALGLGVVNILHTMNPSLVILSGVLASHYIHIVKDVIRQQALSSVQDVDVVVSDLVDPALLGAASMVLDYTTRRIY
inactive: lapatinib 0.012 | pictilisib -0.005 | crizotinib -0.053 | [1] -0.01 | duvelisib -0.011 | gandotinib -0.127 | tozasertib -0.008 | doramapimod 0.021 | bafetinib -0.031 | [2] 0.034 | nilotinib -0.013 | [3] -0.003 | dasatinib 0.003 | [4] -0.081 | [5] 0.025 | quisinostat -0.042 | tipifarnib 0.008 | [6] 0.061 | [7] -0.008 | [8] -0.006

HSPA8 (UniProt P11142)
inactive: lapatinib 0.004 | pictilisib 0.022 | crizotinib 0.023 | [1] 0.012 | duvelisib 0.005 | gandotinib -0.014 | tozasertib 0.006 | doramapimod 0.001 | bafetinib 0.059 | [2] -0.01 | nilotinib -0.01 | [3] 0.002 | dasatinib 0.013 | [4] 0.004 | [5] -0.007 | quisinostat 0.022 | tipifarnib 0 | [6] -0.024 | [7] -0.008 | [8] 0.003

HK1 isoform 2 (UniProt P19367)
inactive: lapatinib 0 | pictilisib -0.009 | crizotinib -0.023 | [1] -0.026 | duvelisib -0.033 | gandotinib -0.051 | tozasertib 0.038 | doramapimod 0.039 | bafetinib -0.023 | [2] 0.029 | nilotinib 0.011 | [3] 0 | dasatinib -0.026 | [4] -0.005 | [5] -0.008 | quisinostat -0.013 | tipifarnib 0.007 | [6] 0.008 | [7] -0.005 | [8] 0

ISCA1 isoform 2 (UniProt Q9BUE6)
Chain of UniProt Q9BUE6 (Q9BUE6 whole entry, looked up): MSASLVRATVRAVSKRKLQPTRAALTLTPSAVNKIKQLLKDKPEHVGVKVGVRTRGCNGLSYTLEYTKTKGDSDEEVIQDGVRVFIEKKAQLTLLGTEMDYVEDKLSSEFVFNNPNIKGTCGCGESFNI
active: [1] 0.343
inactive: lapatinib 0.054 | pictilisib -0.08 | crizotinib -0.011 | duvelisib 0.012 | gandotinib -0.132 | tozasertib -0.004 | doramapimod 0.011 | bafetinib 0.067 | [2] -0.223 | nilotinib 0.043 | [3] 0.251 | dasatinib 0 | [4] 0.111 | [5] -0.002 | quisinostat 0.025 | tipifarnib 0.026 | [6] -0.05 | [7] -0.007 | [8] 0.013

INTS5 (UniProt Q6P9B9)
Chain of UniProt Q6P9B9 (Q6P9B9 whole entry, looked up): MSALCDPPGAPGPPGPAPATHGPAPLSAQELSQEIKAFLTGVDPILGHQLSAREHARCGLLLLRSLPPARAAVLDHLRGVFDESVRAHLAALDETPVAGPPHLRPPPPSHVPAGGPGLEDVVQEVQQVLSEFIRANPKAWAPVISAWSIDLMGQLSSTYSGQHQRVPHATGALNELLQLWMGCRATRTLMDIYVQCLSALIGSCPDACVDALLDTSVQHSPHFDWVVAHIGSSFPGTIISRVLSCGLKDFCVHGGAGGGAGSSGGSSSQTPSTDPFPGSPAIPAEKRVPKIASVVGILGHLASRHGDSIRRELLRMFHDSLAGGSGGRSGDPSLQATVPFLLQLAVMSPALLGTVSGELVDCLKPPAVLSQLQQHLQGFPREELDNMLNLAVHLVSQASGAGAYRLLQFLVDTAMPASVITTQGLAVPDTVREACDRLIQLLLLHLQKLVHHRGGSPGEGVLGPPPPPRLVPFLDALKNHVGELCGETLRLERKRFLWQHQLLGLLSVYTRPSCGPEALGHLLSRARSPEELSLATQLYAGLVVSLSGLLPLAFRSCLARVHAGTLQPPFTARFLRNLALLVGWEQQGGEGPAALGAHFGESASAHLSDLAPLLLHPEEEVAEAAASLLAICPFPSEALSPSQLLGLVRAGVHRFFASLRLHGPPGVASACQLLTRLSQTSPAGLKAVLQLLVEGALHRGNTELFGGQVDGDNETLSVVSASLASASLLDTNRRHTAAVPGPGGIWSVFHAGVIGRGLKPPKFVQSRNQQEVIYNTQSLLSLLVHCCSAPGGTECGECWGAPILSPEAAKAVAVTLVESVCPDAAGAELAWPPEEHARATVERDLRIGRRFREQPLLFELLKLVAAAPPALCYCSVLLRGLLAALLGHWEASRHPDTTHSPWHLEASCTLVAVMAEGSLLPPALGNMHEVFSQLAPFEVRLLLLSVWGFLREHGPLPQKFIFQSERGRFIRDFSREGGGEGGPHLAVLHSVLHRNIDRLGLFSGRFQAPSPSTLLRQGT
inactive: lapatinib -0.688 | pictilisib 0.018 | crizotinib -0.082 | [1] 0.048 | duvelisib -0.022 | gandotinib -0.235 | tozasertib 0.009 | doramapimod -0.002 | bafetinib -0.092 | [2] 0.054 | nilotinib 0.11 | [3] -0.093 | dasatinib -0.012 | [4] 0.062 | [5] 0.055 | quisinostat -0.002 | tipifarnib 0.294 | [6] 0.043 | [7] -0.064 | [8] 0.081

HERC2 (UniProt O95714)
inactive: lapatinib -0.001 | pictilisib -0.007 | crizotinib -0.055 | [1] -0.041 | duvelisib 0.023 | gandotinib -0.007 | tozasertib 0.022 | doramapimod 0.058 | bafetinib -0.15 | [2] 0.153 | nilotinib -0.077 | [3] 0.017 | dasatinib 0.032 | [4] -0.034 | [5] 0.118 | quisinostat -0.061 | tipifarnib 0.007 | [6] 0.028 | [7] -0.047 | [8] 0.085

GLB1 (UniProt P16278)
Chain of UniProt P16278 (P16278 whole entry, looked up): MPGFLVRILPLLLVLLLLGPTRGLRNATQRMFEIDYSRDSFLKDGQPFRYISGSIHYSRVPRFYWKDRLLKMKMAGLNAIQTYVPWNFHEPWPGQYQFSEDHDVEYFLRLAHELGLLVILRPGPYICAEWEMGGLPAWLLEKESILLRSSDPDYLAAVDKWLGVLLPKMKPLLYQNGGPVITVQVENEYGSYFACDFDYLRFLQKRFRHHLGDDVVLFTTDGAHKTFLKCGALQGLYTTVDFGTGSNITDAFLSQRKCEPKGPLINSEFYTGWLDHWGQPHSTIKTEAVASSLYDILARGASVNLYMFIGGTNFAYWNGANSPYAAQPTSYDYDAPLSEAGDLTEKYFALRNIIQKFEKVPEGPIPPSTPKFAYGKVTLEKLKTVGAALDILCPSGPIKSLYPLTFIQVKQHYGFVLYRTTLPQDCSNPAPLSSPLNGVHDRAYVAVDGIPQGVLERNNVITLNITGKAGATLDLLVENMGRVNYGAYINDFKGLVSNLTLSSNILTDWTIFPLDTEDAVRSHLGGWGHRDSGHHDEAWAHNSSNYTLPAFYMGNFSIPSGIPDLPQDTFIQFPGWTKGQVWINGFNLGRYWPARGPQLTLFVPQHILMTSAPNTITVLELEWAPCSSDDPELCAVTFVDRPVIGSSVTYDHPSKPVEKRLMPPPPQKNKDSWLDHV
inactive: lapatinib -0.02 | pictilisib 0.001 | crizotinib -0.003 | [1] -0.017 | duvelisib 0.004 | gandotinib 0.012 | tozasertib -0.084 | doramapimod 0.016 | bafetinib -0.03 | [2] 0.008 | nilotinib -0.006 | [3] 0.03 | dasatinib -0.026 | [4] 0.023 | [5] 0.003 | quisinostat 0.03 | tipifarnib 0.017 | [6] -0.016 | [7] -0.011 | [8] -0.022

HDGFL2 isoform 2 (UniProt Q7Z4V5)
Chain of UniProt Q7Z4V5 (Q7Z4V5 whole entry, looked up): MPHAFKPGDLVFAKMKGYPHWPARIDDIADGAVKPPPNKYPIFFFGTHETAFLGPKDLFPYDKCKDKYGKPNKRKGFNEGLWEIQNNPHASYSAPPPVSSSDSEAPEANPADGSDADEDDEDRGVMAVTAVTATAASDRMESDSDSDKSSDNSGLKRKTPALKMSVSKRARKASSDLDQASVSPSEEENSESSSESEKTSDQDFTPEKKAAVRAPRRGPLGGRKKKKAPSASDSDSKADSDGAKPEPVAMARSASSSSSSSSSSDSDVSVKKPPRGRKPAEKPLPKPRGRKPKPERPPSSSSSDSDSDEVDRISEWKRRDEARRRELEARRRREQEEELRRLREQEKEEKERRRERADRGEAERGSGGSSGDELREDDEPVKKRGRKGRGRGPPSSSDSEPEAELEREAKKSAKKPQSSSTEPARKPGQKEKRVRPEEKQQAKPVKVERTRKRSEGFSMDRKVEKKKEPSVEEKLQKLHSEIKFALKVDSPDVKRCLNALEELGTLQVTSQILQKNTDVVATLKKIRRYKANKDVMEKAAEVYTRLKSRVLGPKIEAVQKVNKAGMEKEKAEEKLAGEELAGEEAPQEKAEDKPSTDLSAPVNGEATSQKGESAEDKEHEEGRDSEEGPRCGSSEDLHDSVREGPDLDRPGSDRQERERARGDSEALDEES
inactive: lapatinib 0.02 | pictilisib 0.027 | crizotinib -0.028 | duvelisib 0.037 | tozasertib 0.018 | doramapimod -0.003 | bafetinib 0 | [2] 0.167 | nilotinib -0.005 | [3] -0.005 | dasatinib 0.014 | [4] -0.021 | [5] -0.023 | quisinostat -0.061 | tipifarnib 0.003 | [6] 0.011 | [7] -0.001 | [8] -0.02
active: [1] -0.348 | gandotinib 0.248
